Some test systems named below: DU-145 prostate; K-562 leukemia; MALME-3M melanoma; MDA-MB-231 breast; RXF 393 renal; SF-268 CNS; SF-539 CNS; UACC-257 melanoma; M14 melanoma; HCT-15 colon; HT29 colon; SNB-75 CNS; SNB-19 CNS; U251 CNS; PC-3 prostate; SK-MEL-5 melanoma; UACC-62 melanoma; LOX IMVI melanoma; SK-MEL-28 melanoma.
Experiment in all cases: NCI-60 one-dose screen, 48 h (100 = growth as untreated, 0 = no growth, -100 = all killed)
Details in all cases: 10 µM unless noted

This is part of a sample that, as a whole, favours compounds with a hit. Of some 83,000 tested, about 20% had one in any assay.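 48-hour exposure, single concentration, 96-well plates; percent growth endpoint where 0 means no net growth. Active: below 10.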 Unmarked numbers belong to inactive results. Calls of active or inactive are those of the source.

With `CCOCC(O)(c1ccc(Cl)cc1)c1ccc(Cl)cc1`, the growth in the assay with DU-145 prostate was 96.1%; in the assay on K-562 leukemia it was 88.1%; with MALME-3M melanoma, 103%; with MDA-MB-231 breast, 100%; with RXF 393 renal, 117%; in the assay with SF-268 CNS it was 97.4%. The growth with SF-539 CNS is 104%; in the assay with UACC-257 melanoma, 94.1%; with M14 melanoma it was 114%; with HCT-15 colon it was 88.6%; with HT29 colon, 81.4%; in the assay on SNB-75 CNS it was 103%. Moreover, the growth was 106% in the assay with SNB-19 CNS; 95.9% with U251 CNS; 88.8% in the assay with PC-3 prostate; 96.1% with SK-MEL-5 melanoma; 87% in the assay on UACC-62 melanoma; 94.8% in the assay with LOX IMVI melanoma. For the same compound, the growth with SK-MEL-28 melanoma was 108%.
For `CC1C2CCC(C2)C1COCCOCCO` (configuration not stated), the growth was 114% with DU-145 prostate; 109% in the assay with K-562 leukemia; 107% in the assay with MALME-3M melanoma; 113% in the assay with MDA-MB-231 breast; 116% with RXF 393 renal; 112% in the assay on SF-268 CNS. Besides, the growth in the assay on SF-539 CNS was 96.7%; in the assay with UACC-257 melanoma, 87.8%; in the assay on M14 melanoma, 112%; in the assay on HCT-15 colon it was 98.3%; in the assay with HT29 colon, 102%; in the assay with SNB-75 CNS it was 109%. Moreover, the growth with SNB-19 CNS was 123%; with U251 CNS, 91.9%; in the assay with PC-3 prostate, 101%; with SK-MEL-5 melanoma, 106%; in the assay on UACC-62 melanoma, 104%; in the assay on LOX IMVI melanoma it was 94.9%. Besides, the growth in the assay on SK-MEL-28 melanoma is 109%.
With `C#CC[C@@H]1C[C@]2(C)[C@H]3CC=C4[C@H]5CC(C)(C)CC[C@]5(C(=O)NCCCCN)CC[C@@]4(C)[C@]3(C)CC[C@H]2C(C)(C)[C@H]1OC(C)=O`, the growth with DU-145 prostate was -47.9% (active); in the assay on K-562 leukemia, -30% (active); in the assay with MALME-3M melanoma, 85%; in the assay on MDA-MB-231 breast it was -58.6% (active); in the assay on RXF 393 renal it was -43.3% (active); in the assay on SF-268 CNS, 89.4%. For the same compound, the growth is 86.9% in the assay with SF-539 CNS; 111% with UACC-257 melanoma; 2.23% (active) with M14 melanoma; 8.51% (active) with HCT-15 colon; 5.83% (active) in the assay on HT29 colon; -79.9% (active) in the assay with SNB-75 CNS. Further, the growth with SNB-19 CNS was 6.48% (active); in the assay with U251 CNS, -77.9% (active); with PC-3 prostate it was 27%; in the assay on SK-MEL-5 melanoma it was 93.9%; with UACC-62 melanoma, 106%; in the assay with LOX IMVI melanoma it was -70.2% (active). In addition, the growth in the assay on SK-MEL-28 melanoma was 102%.
For the compound `O=C(NCC(c1ccsc1)N1CCCCCC1)c1ccc(C(F)(F)F)cc1` (configuration not stated), the growth in the assay with DU-145 prostate is 105%; in the assay with K-562 leukemia, 83.7%; in the assay with MALME-3M melanoma, 98.5%; in the assay on MDA-MB-231 breast it was 85.1%; in the assay on RXF 393 renal it was 85.7%; in the assay on SF-268 CNS, 98.3%. The growth is 108% in the assay on SF-539 CNS; 108% with UACC-257 melanoma; 93% in the assay with M14 melanoma; 100% in the assay with HCT-15 colon; 82% with HT29 colon; 87.6% with SNB-75 CNS. Besides, the growth is 87.9% with SNB-19 CNS; 90.7% in the assay on U251 CNS; 88.5% with PC-3 prostate; 94.9% in the assay on SK-MEL-5 melanoma; 99.1% in the assay with UACC-62 melanoma; 78.9% with LOX IMVI melanoma. Further, the growth with SK-MEL-28 melanoma was 110%.
On to `O=C(CN1CCN(c2ccccc2)CC1)N1CCN(c2nnc(-c3ccc(Cl)cc3)c(-c3ccc(Cl)cc3)n2)CC1`, for which the growth was 76% in the assay with DU-145 prostate; 22.4% in the assay on K-562 leukemia; 126% with MALME-3M melanoma; 76.4% in the assay on MDA-MB-231 breast; 49.9% with RXF 393 renal; 65.2% in the assay with SF-268 CNS. The growth is 60.2% with SF-539 CNS; 61.6% with UACC-257 melanoma; 69.5% with M14 melanoma; 45.4% with HCT-15 colon; 32.3% in the assay on HT29 colon; 66.8% in the assay on SNB-75 CNS. Also, the growth was 82.1% with SNB-19 CNS; 60.4% in the assay with U251 CNS; 26.6% in the assay on PC-3 prostate; 44.2% in the assay on SK-MEL-5 melanoma; 63.1% in the assay on UACC-62 melanoma; 64.6% in the assay on LOX IMVI melanoma. Besides, the growth in the assay on SK-MEL-28 melanoma is 81.9%.
On to `COc1ccc(C2=CC(c3ccc(OC)cc3Br)N3C=CSC3=N2)cc1` (configuration not stated), for which the growth with DU-145 prostate was 66.2%; in the assay on K-562 leukemia, 9.34% (active); with MALME-3M melanoma it was 89.9%; in the assay with MDA-MB-231 breast, 75%; with RXF 393 renal, 84.6%; in the assay with SF-268 CNS it was 77.1%. Besides, the growth in the assay with SF-539 CNS is 77.5%; in the assay with UACC-257 melanoma, 80%; with M14 melanoma it was 25.2%; with HCT-15 colon, 27.5%; with HT29 colon, -6.33% (active); in the assay with SNB-75 CNS, 63.7%. The growth in the assay with SNB-19 CNS is 62.3%; in the assay with U251 CNS it was 37.2%; with PC-3 prostate it was 50.4%; in the assay on SK-MEL-5 melanoma, 78.7%; in the assay on UACC-62 melanoma it was 71.2%; with LOX IMVI melanoma, 16.6%. In the assay with SK-MEL-28 melanoma, the growth was 84%.
With `Nc1nc(N)c2cc(Sc3ccc(Cl)cc3)ccc2n1`, the growth was 29.7% in the assay on DU-145 prostate; 4.88% (active) in the assay with K-562 leukemia; 56.7% with MALME-3M melanoma; 31.3% in the assay with MDA-MB-231 breast; 42.4% in the assay on RXF 393 renal; 31.1% with SF-268 CNS. Also, the growth is 35% in the assay with SF-539 CNS; 40.1% with UACC-257 melanoma; 27.8% in the assay with M14 melanoma; 20.5% in the assay on HCT-15 colon; 14.8% with HT29 colon; 48.2% in the assay on SNB-75 CNS. For the same compound, the growth was 40% in the assay with SNB-19 CNS; 24.7% in the assay on U251 CNS; 25.2% with PC-3 prostate; 17.8% in the assay with SK-MEL-5 melanoma; 24.4% with UACC-62 melanoma; 27% in the assay with LOX IMVI melanoma. For the same compound, in the assay with SK-MEL-28 melanoma, the growth was 54%.
As for `CCOC(=O)c1c(NC(=O)c2ccccc2)sc2c(O)c(CN(CC)CC)ccc12`, the growth in the assay on DU-145 prostate is -26.9% (active); in the assay with K-562 leukemia, 7.52% (active); in the assay with MALME-3M melanoma, 38.1%; with MDA-MB-231 breast, 1.41% (active); in the assay with RXF 393 renal, -27.4% (active); with SF-268 CNS it was 4.48% (active). The growth is 6.42% (active) in the assay on SF-539 CNS; 51% in the assay with UACC-257 melanoma; 14.4% with M14 melanoma; 15.7% with HCT-15 colon; 2.28% (active) in the assay with HT29 colon; -26.2% (active) with SNB-75 CNS. Moreover, the growth in the assay on SNB-19 CNS is 43.8%; in the assay on U251 CNS, 1.72% (active); with PC-3 prostate, 22.8%; in the assay on SK-MEL-5 melanoma it was -51.3% (active); with UACC-62 melanoma, 21.2%; with LOX IMVI melanoma it was 13.3%. For the same compound, in the assay on SK-MEL-28 melanoma, the growth was 40%.
